HT1080-NT tox – qHTS for induction of synthetic lethality in tumor cells producing 2HG: qHTS for the HT-1080-NT fibrosarcoma cell line | HT-1080-NT fibrosarcoma viability, CellTiter-Glo ATP luminescence, 48 h | actives 1.6% (n = 360,000) | AID 686970, 2013 | Potency, µM (top dose mostly 46.1 µM), without a hit: at the highest dose activity, negative = less viability, usual class: cytotoxic;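 further: NT is the 2HG producing partner of a matched IDH1 knockdown line; potency means the concentration at half of the fitted maximal effect; 0% = DMSO-treated cells and -100% = media-only wells without cells; nearly all actives have a fitted effect of over 55% in size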
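Viability of the 2HG-overproducing fibrosarcoma line after 48 hours of compound exposure at 37 degrees C was determined by luminescence with CellTiter-Glo, and concentration-effect curves were then fitted and categorized.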
HT1080 IDH1KD tx – qHTS for induction of synthetic lethality in tumor cells producing 2HG: qHTS for the HT-1080-IDH1KD cell line. HT-1080 IDH1 knockdown viability, ATP luminescence, 48 h. Potency, µM (titrated, usually from 46.1 µM), inactives show at the top dose activity, negative = toxicity, actives largely listed as cytotoxic. actives 2% (n = 360,000);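 further: potency means the concentration at half of the fitted maximal effect; 0% = DMSO wells and -100% = cell-free medium wells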
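In this qHTS, HT-1080 cells depleted of IDH1 are exposed for 48 h at 37 °C to compound titrations. Toxicity is scored from CellTiter-Glo luminescence, with DMSO as full viability and medium alone as none.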
DT40 TDP1 no CPT – qHTS for Inhibitors of human tyrosyl-DNA phosphodiesterase 1 (TDP1): qHTS in cells in absence of CPT | DT40 Tdp1-/- hTDP1 cells, no CPT, ATP luminescence, 48 h | AID 686978, 2013 | actives 15% (n = 420,000) | Potency, µM (top dose mostly 46.2 µM), for inactives: at the top dose activity change, negative = growth inhibition, most hits filed as inhibitors; further: potency means the concentration at half of the fitted maximal effect; nearly all actives have a fitted effect of over 55% in size
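Stably hTDP1-transfected Tdp1-null chicken DT40 cells were treated with library compounds minus camptothecin and grown for at least 48 hr at 37 °C, after which cellular ATP was quantified by luminescence.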
TDP1 cell CPT – qHTS for Inhibitors of human tyrosyl-DNA phosphodiesterase 1 (TDP1): qHTS in cells in presence of CPT. Potency, µM (top dose mostly 46.2 µM), without a hit: top-dose activity change, negative = growth inhibition, usual class: inhibitors. chicken DT40 Tdp1-/-;hTDP1 cells + 20 nM CPT, ATP luminescence, 48 h. actives 12% (n = 420,000). AID 686979, 2013; further: potency means the concentration at half of the fitted maximal effect; nearly all actives have a fitted effect of over 55% in size
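Chicken DT40 Tdp1-/- cells stably complemented with human TDP1 were seeded at 400 cells/well in medium containing 20 nM camptothecin, exposed to pin-transferred compounds, and grown at 37 °C for at least 48 hr. Viability was read as ATP luminescence.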
IL1B secr inh – qHTS for Inhibitors of Inflammasome Signaling: IL-1-beta AlphaLISA Primary Screen. activity change, % at 57.5 µM. THP-1 LPS/ATP IL-1B secretion, AlphaLISA, 16 h; stronger effect = lower value. AID 743279, 2014. actives 4.7% (n = 360,000); in the data active means activity change below about -50%; inconclusive means mostly about -30% to -49%
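THP-1 cells pretreated 1 hr with compounds (up to 57.5 uM final), then stimulated with LPS (250 ng/mL final) plus ATP (1.25 mM final); secreted IL-1B measured by AlphaLISA after 16 hr, decreased signal indicating inhibition.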
* hit, by the source's call; ? = inconclusive; nt = no result shown; [ ] = remark or other dose. Rows were chosen to be rich in hits. Some 19% of all compounds tested hit in one or more screens of this group. Unless noted, the call rests on the fitted dose curve; in most records, active means well fitted curve in the direction sought with a large enough effect; inconclusive means small, poorly fitted or top-dose-only effect, or another doubt; inactive means no such curve, though single readings can be large; an effect the other way counts as inactive or inconclusive. Unless noted, on the % scale 0 is the no-effect control and ±100 the full control effect.

SMILES	HT1080-NT tox	HT1080 IDH1KD tx	DT40 TDP1 no CPT	TDP1 cell CPT	IL1B secr inh
COc1cccc2c(=O)c(C(=O)NCc3cccs3)c[nH]c12	0.7%	-20.8%	6.51µM*	-12.5%	1.8
CCCCCNC(=O)C(c1ccccc1)n1c(=O)c(-c2cc3ccccc3[nH]2)nc2ccccc21 (stereo unspecified)	?	-29.4%	?	?	40.5
O=C(C[n+]1cccc2cccc(O)c21)c1ccc(F)cc1	nt	nt	?	7.08µM*	nt
COc1cc(-c2nnc(COC(=O)c3ccc([N+](=O)[O-])o3)o2)cc(OC)c1OC	-4.2%	-11.4%	?	?	9.3
C/C(=N\OC(=O)Nc1ccc(Cl)cc1)c1ccc(F)c(F)c1	-14.9%	-25.2%	?	2.0%	-86.9*
CN(C)CCNC(=O)c1cccc(-c2cc(NC=O)c3ncc(-c4cccc(C(F)(F)F)c4)n3c2)c1	29.1µM*	16.4µM*	5.17µM*	3.26µM*	-109.0*
Cc1cccc(CSCc2ccc(C(=O)NCC3CCCO3)o2)c1 (stereo unspecified)	0.8%	-2.7%	-25.6%	?	20.9
COc1ccccc1-c1ccnc(-n2ncc(C(=O)N3CCN(C(C)C)CC3)c2-c2ccco2)n1	nt	nt	-9.6%	8.2%[9.04 µM]	nt
CCOc1ccc(C(=O)N2CCN(S(=O)(=O)c3cccs3)CC2)c(OCC)c1	9.0%	-2.0%	?	?	8.5
CCOc1ccc(C(=O)Nc2cccc(C)n2)cc1	?	-29.5%	?	?	-5.5
N#CCSc1ccccc1NC(=O)COC(=O)C1CCN(C(=O)c2ccc(Cl)cc2)CC1	-2.0%	4.3%	-16.1%	1.5%	19.2
COc1ccc(N2CCN(C(=O)c3ccc4c(c3)N(Cc3cccc(Cl)c3)C(=O)c3ccccc3S4(=O)=O)CC2)cc1	nt	nt	-14.0%	-5.0%	nt
Cc1ccccc1NS(=O)(=O)c1ccc(C(=O)N2CCN(c3ccccn3)CC2)cc1	-3.4%	0.6%	14.6µM*	?	-3.6
NCC1CCCCC1CC(=O)O (stereo unspecified)	nt	nt	-3.1%	-16.3%	nt
Cc1ccc(S(=O)(=O)c2nnn3c2nc(NCCc2ccccc2)c2sccc23)cc1	nt	nt	?	16.4µM*	nt
COc1ccc(C(=O)N2CCC(C(=O)c3c(C)cc(C)cc3C)CC2)cc1	-15.6%	-8.5%	23.1µM*	?	-4.1
COc1ccccc1-c1nc(C(=O)NCC2CCCO2)cc2c1[nH]c1ccccc12 (stereo unspecified)	-13.8%	-18.3%	14.6µM*	20.6µM*	-23.8
Cc1nc2sccn2c(=O)c1S(=O)(=O)N1CCN(c2cccc(Cl)c2)CC1	0.0%	-2.5%	-10.1%	-8.8%	5.3
Cc1nccn1CC(=O)N/N=C/c1ccccc1O	-16.1%	-14.6%	20.6µM*	?	119.9
N#CC1=C(N)NC(=S)C(C(N)=O)C1c1ccccc1F (stereo unspecified)	-26.7%	?	?	?	?
COc1cc(Br)cc2cc(C(=O)N3CCCCC3C)c(=O)oc12 (stereo unspecified)	5.0%	0.0%	?	-13.0%	0.0
O=C(NCc1ccco1)c1ccc(Cl)c(S(=O)(=O)N2CCc3ccccc32)c1	-8.9%	-7.5%	?	?	-51.2*
O=S(=O)(NCCN1CCOCC1)c1ccc(Cl)c(Cl)c1	-1.2%	0.0%	-18.1%	-7.0%	-7.3
COC(=O)c1csc(-c2ccc(CO)o2)n1	?	0.0%	-12.7%	-8.9%	26.2
COc1ccc(N(C)S(=O)(=O)c2cccc3cccnc23)c(OC)c1	11.2µM*	8.91µM*	18.4µM*	?	22.2
SMILES	HT1080-NT tox	HT1080 IDH1KD tx	DT40 TDP1 no CPT	TDP1 cell CPT	IL1B secr inh
CCOc1ccc(CCNC(=O)COC(=O)c2cccc(N(C)C)c2)cc1OCC	1.1%	0.0%	?	-46.8%	-11.7
Cc1ccc2c(Cl)c(C(=O)NCC(c3ccco3)N3CCCC3)sc2c1 (stereo unspecified)	-0.4%	-1.9%	?	18.4µM*	-7.0
Cc1ccc2cn[nH]c2c1NC(N)=S	0.5%	-5.2%	0.9%	13.7%	6.8
COc1cc(-c2nc(C(=O)NCC3CCCO3)cc3c2[nH]c2ccccc23)cc(OC)c1OC (stereo unspecified)	?	?	7.31µM*	5.8µM*	-18.1
Cc1ccc(CNc2nc3c(S(=O)(=O)c4ccccc4)nnn3c3ccsc23)cc1	nt	nt	-13.7%	-27.7%	nt
COc1ccc(CNC(=O)Cn2c(=O)oc3cc(S(=O)(=O)N4CCC(C)CC4)ccc32)cc1	nt	nt	8.2µM*	8.2µM*	nt
C/C=C(/CC[C@@H](C)[C@H]1CC[C@H]2C3=CC[C@H]4[C@H](C)[C@@H](O)CC[C@]4(C)[C@H]3CC[C@]12C)C(C)C	nt	nt	-20.7%	-5.6%	nt
O=c1cc(N=Nc2ccc(Cl)cc2)[nH]c(=O)[nH]1	1.4%	14.1%	0.92µM*	0.517µM*	-98.9*
Cc1c(N2C(=O)/C(=C\C3CC=CCC3)SC2=S)c(=O)n(-c2ccccc2)n1C (stereo unspecified)	?	18.4µM*	?	?	-101.4*
CN(CCO)C(=O)c1cn(C2CCN(Cc3ccc(C(F)(F)F)cc3)CC2)nn1	nt	nt	-14.0%	-13.5%	nt
O=C(NCc1cccnc1)Nc1ccc(Br)cc1	12.8%	17.8%	12.5%	10.2%	-13.2
COc1ccc(-n2c(-c3ccc(C)cc3)cc3c2CC(C)(C)CC3=O)c(OC)c1	nt	nt	?	14.6µM*	nt
CC(C)CNc1ncnc2c1ncn2[C@H]1CN(Cc2ccc(C(=O)O)cc2)C[C@@H](CO)O1	0.3%	13.4%	10.4%	4.3%	-0.9
COc1ccccc1CNCc1cc(Br)ccc1OC	-26.7%	?	16.4µM*	?	?
CCCN(CC(=O)Nc1ccccc1C)C(=O)c1ccc(C)c(S(=O)(=O)N2CCCCC2)c1	-16.2%	-17.9%	-28.9%	-13.6%	-17.5
CC(NC(=O)c1ccc2c(=O)n3c(nc2c1)CCCCC3)c1ccccc1 (stereo unspecified)	-27.5%	-7.5%	-28.1%	-3.5%	10.8
CC(C)(C)c1nc2c(C#N)c(-c3ccc(Cl)cc3)ccn2n1	-12.8%	-16.2%	20µM*	35.5µM*	-9.9
CCCCCNC(=O)C(CCc1ccccc1)n1c(=O)c(-c2cc3ccccc3[nH]2)nc2ccccc21 (stereo unspecified)	-21.4%	?	?	?	34.7
CCN1C(=O)c2ccccc2S(=O)(=O)c2ccc(C(=O)N3CCOCC3)cc21	7.0%	1.9%	10.0%	0.2%	6.5
Cc1cc(NS(=O)(=O)c2ccc3nc(-c4ccccc4)[nH]c3c2)ccc1Br	nt	nt	14.6µM*	?	nt

Assay outcomes (PubChem BioAssay)
